Assay outcomes from PubChem BioAssay.
Cruzain noTriton: inhibitors of Trypanosoma cruzi cruzain without detergent | P25779 | purified cruzain, Z-FR-AMC fluorescence, no detergent | Potency, µM, without a hit: max response, negative = inhibition, most hits filed as inhibitors | 2.3% of 200,000 active;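 further: plate controls were enzyme without inhibitor for no effect and buffer without enzyme for full effect; nearly all actives have a fitted effect of over 40% in size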
Target sequence (P25779 123-467 limits assumed): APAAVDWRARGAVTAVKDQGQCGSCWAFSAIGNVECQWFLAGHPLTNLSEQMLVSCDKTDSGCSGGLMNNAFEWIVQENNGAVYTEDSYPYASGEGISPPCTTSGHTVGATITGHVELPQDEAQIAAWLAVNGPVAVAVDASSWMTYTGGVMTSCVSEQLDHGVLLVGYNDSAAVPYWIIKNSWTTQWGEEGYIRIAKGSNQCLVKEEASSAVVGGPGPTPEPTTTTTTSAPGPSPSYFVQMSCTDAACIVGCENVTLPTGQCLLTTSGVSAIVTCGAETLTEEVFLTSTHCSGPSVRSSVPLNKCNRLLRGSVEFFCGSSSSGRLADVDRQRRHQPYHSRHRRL
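Detergent-free condition (0.00005% Triton X-100) in acetate buffer pH 5.5 with DTT. 1.5 nM enzyme and compound were pre-mixed 15 min, then 2 uM Z-FR-AMC substrate added; reaction progress from fluorescence change between first and third reads (60 s).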
Cruzain Triton: cruzain (T. cruzi) inhibition with detergent; purified cruzain, Z-FR-AMC fluorescence, 0.01% Triton; Potency, µM, without a hit: max response, negative = inhibition, hits mostly inhibitors; 0.43% of 200,000 active;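 further: plate controls were neutral wells for no effect and buffer without enzyme for full effect; nearly all actives have a fitted effect of over 40% in size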
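Sodium acetate buffer (100 mM, pH 5.5) containing 5 mM DTT and 0.01% Triton X-100 hosted 1.5 nM cruzain and test compound for 15 min at room temperature. Cleavage of 2 uM Z-FR-AMC was then tracked by fluorescence.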
Numbers without * were called inactive; ? = inconclusive. Sampled rows, rich in hits. Any-hit rate of the full collection: about 2.6%. The call rests on the fitted dose curve; in most records, active means well fitted curve in the direction sought with a large enough effect; inconclusive means small, poorly fitted or top-dose-only effect, or another doubt; inactive means no such curve, though single readings can be large; an effect the other way counts as inactive or inconclusive. Potency means the concentration at half of the fitted maximal effect.

SMILES	Cruzain noTriton	Cruzain Triton
CCOC(=O)c1cc(-c2ccccc2)n(-c2cccc(C(=O)Nc3cccc(C(C)=O)c3)c2)c1C	?	-1%
COc1ccccc1NC(=S)NC(=O)/C=C/c1ccco1	-29%	-21%
CC1c2nc3ccccc3n2C(CC(=O)NCc2ccccn2)C(=O)N1Cc1ccccc1 (configuration not stated)	13µM*	-7%
Cc1cccc(NC(=O)CSc2nnc(NC(=O)c3ccc(S(=O)(=O)N4CCOCC4)cc3)s2)c1C	-11%	-1%
N#Cc1c(-c2ccccc2)cc(-c2ccccc2)nc1SCC(O)CS(=O)(=O)Cc1ccccc1 (configuration not stated)	20µM*	-2%
COc1ccc(-c2csc(/C(C#N)=C/Nc3ccc4c(c3)OCCO4)n2)cc1	13µM*	-4%
Cc1ccc(S(=O)(=O)N2CCOCC2)cc1NC(=O)COC(=O)CNC(=O)c1ccc(C(C)(C)C)cc1	?	-2%
Cc1ccc(C)c(-n2c(CCC(=O)O)ccc2-c2ccc(Cl)cc2)c1	-13%	-28%
Cn1nnc2c(N3CCN(c4ccccc4F)CC3)ncnc21	-1%	0%
Cc1cc(C)c2c(CC(=O)Nc3c(C(=O)Nc4ccc(Cl)cc4)oc4ccccc34)coc2c1	-25%	-2%
O=C(Nc1ccc(OCc2ccccc2)cc1)c1cccc([N+](=O)[O-])c1	-30%	-2%
CCOc1ccc(-c2cn3c(n2)sc2cc(C(=O)N4CCCC(C)C4)ccc23)cc1 (configuration not stated)	4%	-5%
Cc1ccc(CNC(=O)C2CCN(C(=O)c3ccc(-n4ccc5ccccc54)s3)CC2)cc1	7%	-3%
c1ccc2c(c1)c1ccccc1n2Cn1c2ccccc2c2ccccc21	-5%	-1%
Cc1ccc(NC(=O)CSc2nnc(-c3nnn(-c4ccc(F)cc4)c3C)o2)cc1Br	-12%	-4%
Cc1cc(N/C=C/C(=O)c2ccc(Br)cc2)no1	?	-5%
CCC(=O)N1CCc2cc(Br)cc(S(=O)(=O)N3CCC(C(=O)N(CC)CC)CC3)c21	-1%	-1%
COc1ccc(S(=O)(=O)N2Cc3ccccc3CC2C(=O)Nc2ccc3c(c2)OCO3)cc1 (configuration not stated)	25µM*	-4%
CCNc1ccc(-c2nc(-c3ccco3)no2)cc1[N+](=O)[O-]	-15%	-1%
Cc1ccc2c(=O)cc(C(=O)Nc3ccc(S(=O)(=O)N4CCCCC4)cc3)oc2c1	-16%	-2%
COc1ccc(Nc2oc(-c3ccco3)nc2S(=O)(=O)c2ccc(F)cc2)cc1	25µM*	-25%
O=C(Nc1cccc(C(=O)N2CCN(c3cccc(Cl)c3)CC2)c1)c1nsc2ccccc12	?	-1%
C=CCn1c(=O)c2ccccc2n2c(SCC(=O)c3ccccc3)nnc12	16µM*	-1%
Cc1ccc(-c2nc3ccccc3s2)cc1NC(=S)NC(=O)c1cccc2ccccc12	6.3µM*	-4%
COc1ccc(Oc2nc(Oc3ccc(OC)cc3)nc(Oc3ccc(OC)cc3)n2)cc1	3.2µM*	2%
SMILES	Cruzain noTriton	Cruzain Triton
CCC(=O)N1CCc2cc(S(=O)(=O)NC(C(=O)NCCc3cccc(C)c3)C(C)C)ccc21 (configuration not stated)	7%	-2%
CCc1ccc(NC(=O)CCn2c(=O)oc3ccccc32)cc1	1.3µM*	-1%
CC(C)C[C@H]1C(=O)N2CCCC2[C@]2(O)O[C@](NC(=O)[C@@H]3C=C4c5cccc6[nH]c(Br)c(c56)C[C@H]4N(C)C3)(C(C)C)C(=O)N12 (some centres not stated)	15%	-1%
COc1cccc(C2=Nc3cccc4cccc(c34)N2)c1	16µM*	-7%
C/C(=N\N=C(/N)SC1CC(=O)N(c2ccc(Br)cc2)C1=O)c1cccs1 (configuration not stated)	?	-8%
Cc1ccc(OC(=O)c2cc(-c3ccccc3)nc3ccc(C)cc23)cc1	-6%	-2%
CC(C)C[C@H](NC(=O)C1OC1C(=O)O)C(=O)NCCCCN=C(N)N (some centres not stated)	0.04µM*	0.079µM*
CCOC(=O)c1c(-c2ccccc2)csc1NC(=O)c1cc(-c2ccc(Cl)cc2)on1	-3%	-2%
COc1cc(OC)cc(C(=O)Nc2ccc3oc(-c4cccc5c(Br)cccc45)nc3c2)c1	2%	0%
CC(C)c1ccc(Nc2nc3c(S(=O)(=O)c4ccc(Br)cc4)nnn3c3ccsc23)cc1	-13%	0%
Cc1ccnc(N/C=C(\C#N)c2nc(-c3cccc(Br)c3)cs2)c1	25µM*	?
CCn1c(N2CCN(S(=O)(=O)c3ccccc3C(F)(F)F)CC2)nc2ccccc21	11%	1%
Cc1ccc(CCC(=O)Nc2ncc(Cc3cccc(Cl)c3Cl)s2)o1	13µM*	1%
CC(=O)Nc1c2c(nn1-c1ccc(C)cc1C)CSC2	2%	-2%
O=C(Nc1ccc(N2CCCC2)cc1)c1ccc([N+](=O)[O-])cc1Cl	10µM*	0%
Cc1nc2cc(-c3ccc(Cl)cc3)nn2c(C)c1CCC(=O)N1CCN(c2ccccc2)CC1	-3%	3%
COc1cc(/C=C/c2nc(C#N)c(N3CCCCC3)o2)cc(OC)c1OC	22%	-9%
CCCc1nc2ccccc2c(=O)n1-c1cccc(OC)c1	1%	1%
COc1ccccc1NC(=O)c1ccc2nc(-c3ccccc3)c(-c3ccccc3)nc2c1	32µM*	5%
Cc1cccc(-n2c(=O)c3c(c4cc(C)ccc4n3C)n(CC(=O)Nc3ccc(C)c(C)c3)c2=O)c1	-2%	1%
Cc1ccc(C(=O)CN2/C(=C(\O)c3ccccc3)C(=O)c3ccccc3S2(=O)=O)c(C)c1	25µM*	0%
Nc1ccc2nc(-c3ccc(O)cc3)sc2c1	?	106%
Fc1ccccc1OCc1nc(-c2ccc(-n3cccc3)cc2)no1	-15%	-4%
CCOC(=O)c1c(C2COc3ccccc3O2)csc1N (configuration not stated)	-6%	-7%
Cc1ccc(-c2cc(C(=O)OCC(=O)Nc3cc(C)on3)c3ccccc3n2)c(C)c1	5%	-2%
SMILES	Cruzain noTriton	Cruzain Triton
O=c1c2[nH]c3ccc(F)cc3c2ncn1CCCN1CCOCC1	-2%	1%
O=C(Nc1ccc(N2CCOCC2)c(Cl)c1)c1cc2ccccc2o1	4%	-8%
C[C@@H]1CCN=C(N)S1	2%	-3%
CCOC(=O)c1cc(-c2ccccc2)n(-c2cccc(C(=O)Nc3ccc(OC)cc3)c2)c1C	25µM*	-1%
CC(=O)Nc1ccc(S(=O)(=O)NCC(=O)OCC(=O)c2cc(C)n(-c3ccc4c(c3)OCO4)c2C)cc1	?	-4%
COc1ccc(-n2cccc2/C=C2/NC(=O)N(c3cccc(Cl)c3)C2=O)cc1	10µM*	-4%
CC(=O)Nc1sc(C)c(C)c1C(=O)OCC(=O)Nc1cc(S(=O)(=O)N2CCCCC2)ccc1Cl	25µM*	-5%
CCc1ccc(NC(=O)c2ccc3c(c2)c(C)c(C)n3Cc2ccccc2)cc1	13µM*	2%
O=C(/C=C/c1ccco1)NC(=S)Nc1cc(-c2nc3ccccc3s2)ccc1Cl	6.3µM*	-7%
Cc1ccc(N=Cc2nc(-c3ccco3)oc2O)cc1	-16%	-16%
CCOC(=O)c1ncc2[nH]c3cccc(OC(C)C)c3c2c1C	?	0%
CC(=O)c1sc(N/N=C\c2cccc(Br)c2)nc1C	0.2µM*	13µM*
